Source: PubChem BioAssay (several laboratories)
Compounds with a hit are over-represented: about 4% of the library has one in this group of screens.
FBA Mtb inh: inhibitors of M. tuberculosis fructose-bisphosphate aldolase. P9WQA3. purified M. tuberculosis FBA, fluorescence read-out. inhibition, % at 1 µM. hit rate 2.3% among 360,000;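 further: 0% = vehicle and 100% = reference inhibitor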
GDH-TPI counter-1: GDH-TPI coupled enzyme inhibition counter-screen; GDH-TPI coupled enzyme counterscreen, NADH absorbance; inhibition, % at 4.8 µM; hit rate 1.2% among 360,000; AID 588335; in the data active means inhibition above about 30%;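 further: 0% = DMSO wells and 100% = wells lacking the enzyme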
Mtb betalactam: beta-lactam sensitization of Mtb H37Rv. M. tuberculosis H37Rv growth with meropenem, percent inhibition. inhibition, % at 25 µM. hit rate 0.27% among 330,000; call rule not given here;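 further: growth measured after seven days incubation then overnight dye step; 0% = bacteria only wells and 100% = bacteria with antibiotic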
RecA splice inh: inhibitors of M. tuberculosis RecA intein splicing; hit rate 0.75% among 290,000; P9WHJ3; inhibition, % (test concentration not listed); cell-free RecA intein splicing, fluorescence; in the data active means inhibition above about 30%;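 further: 0% = vehicle wells and 100% = reference inhibitor control wells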
Mtb UGM inh: inhibitors of M. tuberculosis UDP-galactopyranose mutase. purified UGM, fluorescence polarization probe displacement. hit rate 0.06% among 320,000. AID 504406. inhibition, % at 10 µM; in the data active means inhibition above about 10%, passing the limit was not always enough
Target sequence (P9WIQ1 whole entry, looked up): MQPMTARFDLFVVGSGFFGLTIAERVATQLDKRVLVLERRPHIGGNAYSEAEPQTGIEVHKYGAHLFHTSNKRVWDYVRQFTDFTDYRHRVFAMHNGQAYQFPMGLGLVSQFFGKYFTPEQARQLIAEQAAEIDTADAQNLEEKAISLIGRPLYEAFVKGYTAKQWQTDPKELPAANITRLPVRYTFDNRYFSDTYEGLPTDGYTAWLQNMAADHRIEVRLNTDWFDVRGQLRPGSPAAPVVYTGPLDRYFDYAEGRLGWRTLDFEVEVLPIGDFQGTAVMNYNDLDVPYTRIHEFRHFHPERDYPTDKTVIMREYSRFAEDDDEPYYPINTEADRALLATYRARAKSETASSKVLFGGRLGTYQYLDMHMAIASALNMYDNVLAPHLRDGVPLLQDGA
Rv3671c protease: inhibitors of M. tuberculosis serine protease Rv3671c | inhibition, % at 5.96 µM | P9WHR9 | AID 2606 | hit rate 0.048% among 320,000; in the data active means inhibition above about 38%;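 further: extracellular domain of Rv3671c used as enzyme; 0% = enzyme with DMSO and 100% = no enzyme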
Mtb FBA confirm: confirmation of M. tuberculosis fructose-bisphosphate aldolase inhibitors | shares compounds with FBA Mtb inh | purified M. tuberculosis FBA, fluorescence read-out | inhibition, % at 1 µM | hit rate 78% among 5,600 | AID 651616;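 further: 0% = vehicle wells and 100% = reference inhibitor wells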
GDH-TPI counter-2: GDH-TPI inhibition counter-screen for FBA inhibitors | GDH-TPI coupled enzyme counterscreen, fluorescence | shares compounds with FBA Mtb inh | hit rate 81% among 5,600 | AID 652141 | inhibition, % at 1 µM; in the data active means inhibition above about 10%
* = called active by the depositor; . = no result given; + = active, no number. Unless noted, no stated cut-off is given here; in the data, active means inhibition above about 27%; inactive means the rest.

SMILES | FBA Mtb inh | GDH-TPI counter-1 | Mtb betalactam | RecA splice inh | Mtb UGM inh | Rv3671c protease | Mtb FBA confirm | GDH-TPI counter-2
Cc1cc(C)cc(-n2c(N)c(C(=O)Nc3c(C)n(C)n(-c4ccccc4)c3=O)c3nc4ccccc4nc32)c1 | -0.3 | 4.9 | 76.2 | 2.7 | 1.9 | -6.0 | . | .
COc1c2c(cc3oc(=O)c4c5ccc(O)cc5oc4c13)OC(C)(C)CC2 | 14.2 | 9.7 | -8.3 | -0.3 | -1.6 | -5.1 | . | .
C/C=C(/C)C(=O)O[C@@H]([C@H](O)c1cc2ccc(=O)oc2cc1OC)C(C)(C)O[C@@H]1O[C@H](CO)[C@@H](O)[C@H](O)[C@H]1O | 58.8* | 12.1 | -0.1 | . | 1.0 | -0.7 | 161.1* | 146.4*
CC1CN(S(=O)(=O)c2cc(C(=O)N(C)Cc3cccs3)ccc2Cl)CC(C)O1 (configuration not stated) | -1.4 | -10.9 | 1.2 | . | -0.5 | 9.7 | . | .
COc1ccccc1-c1cc2ccccc2[nH]1 | 89.7* | 12.3 | 7.2 | 5.3 | 0.0 | 3.8 | 48.9* | 26.6*
O=C(O)c1c(-c2ccccc2)oc2ccc(O)cc12 | 25.8 | -2.9 | 1.2 | -4.4 | 0.5 | 0.7 | . | .
CCN(CCCNC(=O)c1cc2c(-c3cccc(OC)c3)nn(C)c2s1)Cc1ccccc1 | 52.5* | 5.3 | 42.1 | 1.4 | 1.4 | -12.8 | 39.0* | 43.0*
COc1ccc(/C=N/NC(=O)c2cc[n+]([O-])cc2)cc1OC | -1.0 | 20.7 | -5.9 | -1.3 | -4.1 | -1.7 | . | .
O=c1c2[nH]c3ccccc3c2ncn1CCN1CCCCC1 | 7.2 | -8.0 | -4.4 | -3.6 | -2.5 | -3.8 | . | .
CCNC(=O)NC(=O)COC(=O)c1ccccc1SCC(=O)NC(=O)NCC | 79.0* | 20.4 | 15.7 | -21.9 | 1.5 | -9.5 | 17.9 | 8.3
CCCCC(c1nnnn1CCOC)N1CCN(CC)CC1 (configuration not stated) | 38.2* | 8.7 | 1.0 | . | 3.7 | -5.3 | 91.0* | 61.8*
COc1ccc(-[n+]2c(-c3ccccc3)cc(-c3ccc(C)cc3)cc2-c2ccccc2)cc1 | 2.9 | 27.6 | 100.0 | -3.9 | 2.5 | 7.3 | . | .
O=C(NC(c1cccnc1)c1ccc2c(c1)OCO2)C1CCN(CCOc2ccc(Cl)cc2Cl)CC1 (configuration not stated) | 0.6 | 10.6 | . | . | . | . | . | .
CCOCCCNC(=S)NCCCNc1nc2c(C)cc(C)cc2cc1C#N | 38.1* | 6.0 | . | . | . | . | + | 147.4*
COc1ccc(S(=O)(=O)NC2CCCCCC2)cc1C(N)=O | 4.2 | -4.1 | -4.8 | 0.5 | 0.1 | -0.5 | . | .
COC(=O)c1ccc(C(=O)Nc2ccc3nc(-c4cccnc4)[nH]c3c2)cc1 | -3.4 | 21.9 | -2.7 | -2.7 | -1.4 | -24.1 | . | .
Nc1nc2nccc(-c3cccnc3)n2n1 | 64.5* | 19.2 | -8.3 | 2.1 | 1.5 | -7.2 | -8.5 | -4.9
CC(C)Oc1ccc2c3c(c(=O)oc2c1)CCC3 | 76.2* | 19.2 | -10.2 | -9.6 | 2.0 | -7.4 | 86.0* | 72.4*
O=C(NNC(=O)c1ccc(Br)s1)c1csc(N2CCOCC2)n1 | -1.6 | 10.5 | 15.7 | . | -2.3 | 1.8 | . | .
CN(C(=O)C(C)(C)C)[C@H]1C[C@H]2c3[nH]c4ccccc4c3CCN2C(=O)[C@H]1CO | 79.2* | 21.3 | . | . | . | . | + | +
CCN(C(=O)c1cc2c(s1)-c1ccccc1OC2)c1cc(OC)ccc1OC | 2.2 | 20.8 | 6.5 | 8.5 | -0.3 | -21.9 | . | .
